The entries come from a sample that favours hits as a whole.
Giardia kill: kills Giardia lamblia; Giardia lamblia trophozoite viability; activity change, % at 7.66 µM, hits read low; 340,000 compounds, 0.15% hits; in the data active means activity change below about -80%; inconclusive means between about -30% and that limit;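 further: parasites exposed to compound for two days anaerobically before the ATP read; on the % scale 0 is the no-effect control and ±100 the full control effect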
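ATP-content bioluminescence gauges trophozoite survival. Cells (100/well) receive compound and incubate anaerobically for 48 hrs at 37 deg C; detection reagent follows for 15-30 min at room temperature.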
Gal4-VP16 FLuc: counter-screen for ROR gamma inhibitors: Gal4-VP16 reporter. Potency, µM (doses to about 53.6 µM), without a hit: at the top dose activity, negative = inhibition, hits mostly inhibitors. Drosophila S2 Gal4-VP16 UAS-luciferase, luminescence, 20 h. 310,000 compounds, 3.5% hits. AID 2546;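 further: Gal4-VP16 expression switched on by copper sulfate through the metallothionein promoter; potency means the concentration at half of the fitted maximal effect; on the % scale 0 is the no-effect control and ±100 the full control effect; nearly all actives have a fitted effect of over 50% in size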
Integrin act MD: activators of alpha7 integrin expression for muscular dystrophy; alpha7betagal myoblasts, beta-gal FDG fluorescence, 48 h; AID 624291; 350,000 compounds, 0.064% hits; Potency, µM (titrated, usually from 38.3 µM), inactives show at the top dose activation, usual class: activators;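 further: potency means the concentration at half of the fitted maximal effect; 100% = response of the positive control SU9516; nearly all actives have a fitted effect of over 60% in size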
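Alpha7betagal+/- myoblasts (passage 13) were plated 16-24 hr, then exposed to compounds (1:260 dilution of DMSO stock) for 48 hours at 37C. After MPER lysis, β-galactosidase reporter activity was read as FDG fluorescence (ex 480/em 540) after 30 minutes.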
RORg inh: ROR gamma (mouse) transcription inhibition; 310,000 compounds, 5.4% hits; P51450; Drosophila S2 Gal4-RORgamma UAS-luciferase reporter, 20 h; Potency, µM (top dose mostly 53.6 µM), without a hit: top-dose activity change, negative = inhibition, most hits filed as inhibitors; further: potency means the concentration at half of the fitted maximal effect; on the % scale 0 is the no-effect control and ±100 the full control effect; nearly all actives have a fitted effect of over 60% in size
Target sequence (P51450 whole entry, looked up, the tested form may be a part): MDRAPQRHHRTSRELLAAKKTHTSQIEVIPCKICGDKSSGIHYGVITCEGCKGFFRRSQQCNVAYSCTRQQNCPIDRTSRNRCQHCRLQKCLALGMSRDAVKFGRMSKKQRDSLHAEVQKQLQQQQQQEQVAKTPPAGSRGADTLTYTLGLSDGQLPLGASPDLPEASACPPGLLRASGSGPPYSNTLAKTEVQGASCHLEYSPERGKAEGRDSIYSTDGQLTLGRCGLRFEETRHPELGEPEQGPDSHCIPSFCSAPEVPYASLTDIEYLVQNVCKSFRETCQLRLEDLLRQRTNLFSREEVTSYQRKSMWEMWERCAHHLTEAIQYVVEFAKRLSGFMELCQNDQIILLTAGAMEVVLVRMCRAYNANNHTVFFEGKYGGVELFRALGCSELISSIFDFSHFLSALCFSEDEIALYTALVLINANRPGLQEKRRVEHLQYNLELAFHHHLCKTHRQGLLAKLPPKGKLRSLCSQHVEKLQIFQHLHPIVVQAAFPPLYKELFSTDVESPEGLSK
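Schneider cells (Drosophila), stable Gal4 DBD–ROR gamma + UAS-luc; 1 hr cmpd preincubation; Cu2+ induction 700 uM final; 20 hr ambient; luminescence.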
ERG-DNA inh: blocks human ERG Ets domain binding to DNA; fluorescence polarization, His-ERG Ets domain / labelled DNA; 370,000 compounds, 0.028% hits; AID 624246; P11308; Potency, µM (doses to about 76.9 µM), without a hit: top-dose FP activity, negative = inhibition, usual class: inhibitors; active means well fitted inhibition curve with a large enough effect in the polarisation, with a control signal flat; inconclusive means small, poorly fitted or top-dose-only effect, or effect the other way, or a change in a side signal; inactive means no such curve, though single readings can be large or run the other way; the % refers to the polarisation;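 further: polarization taken with two DNA probes labelled with fluorescein and Texas red; potency means the concentration at half of the fitted maximal effect; % of control where 0% means no effect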
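His-tagged ERG Ets domain (1 uM in the protein solution; 300mM KCl, 50mM Tris-HCl, 1mM EDTA, 1mM DTT, pH 7.5) received compound, then a probe mix of 5 nM fluorescein-DNA and 100nM Texas-615-DNA. Fluorescence polarization was read for both dyes.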
* = called active by the depositor; u = inconclusive; x = no result shown; [ ] = remark or other dose. Unless noted, the call rests on the fitted dose curve; in most records, active means well fitted curve in the direction sought with a large enough effect; inconclusive means small, poorly fitted or top-dose-only effect, or another doubt; inactive means no such curve, though single readings can be large; an effect the other way counts as inactive or inconclusive.

SMILES	Giardia kill	Gal4-VP16 FLuc	Integrin act MD	RORg inh	ERG-DNA inh
CCOc1cccc(C(=O)NC(=S)NCc2cccnc2)c1	0.3	u	24.6%	u	-7.3%
CC(=O)c1ccc(NS(=O)(=O)c2ccc(CC(C)C)cc2)cc1	7.8	10µM*	2.3%	u	7.5%
O=C(Nc1cccc(F)c1)N1CC2(CCN(C(=O)c3ccco3)CC2)C1	x	-14.2%	x	22.3%	x
CC(=O)c1ccc(NC(=S)Nc2cccc3ccccc23)cc1	6.6	u	-29.5%	14.1µM*	-9.6%
O=P1(O)Oc2c(c(-c3ccccc3)cc3ccc4ccccc4c23)-c2c(-c3ccccc3)cc3ccc4ccccc4c3c2O1	x	-6.1%	x	-23.2%	x
Cc1cc(Br)cnc1NC(=S)Nc1ccc(F)cc1F	-12.6	u	3.3%	6.31µM*	10.0%
O=C(Nc1nc2ccccc2s1)c1ccccc1	4.9	u	41.8%	10µM*	6.8%
COc1cc(/C=C2/C(=O)N(C)C(=S)N2C)ccc1OCc1cccc(F)c1	u	-0.6%	-7.4%	1.6%	5.4%
CC1=CC2=NC(=O)/C(=C\c3cccn3CCOc3ccc(C)c(C)c3)C(=N)N2O1	-8.8	u	5.2%	-44.3%	9.2%
Cc1cccc(C(=O)N2CCc3cc(CNS(=O)(=O)c4ccc(F)c(Cl)c4)ccc32)c1	x	x	x	x	0.3%
Cc1ccc(C)c(NC(=S)NCc2ccc3[nH]c4c(c3c2)CCCC4)c1	-5.6	6.31µM*	-31.8%	2µM*	8.7%
Cc1[nH]n(-c2ncc(-c3ccc(Cl)cc3)s2)c(=O)c1C(c1ccc(Cl)cc1)C(C#N)C#N (stereo not drawn)	-6.3	u	-27.7%	14.1µM*	-11.1%
COC(=O)c1ccc(NC(=S)NCCc2cccc(C)c2)cc1	7.0	1.26µM*	-30.1%	1.26µM*	-5.2%
Cc1[nH]n(-c2ccccc2)c(=O)c1/C=N/NC(=O)c1cccc([N+](=O)[O-])c1	2.8	2.51µM*	-16.2%	1µM*	-11.0%
COc1ccc(/C(C)=N/OC/C(O)=C(\C#N)c2nc3ccccc3[nH]2)cc1OC	-3.9	-8.9%	-4.8%	10µM*	-7.5%
Cc1ccc(N(C(=O)Nc2ccccc2)C2=NCC(C)S2)cc1 (stereo not drawn)	2.8	11.4%	2.2%	-34.8%	-4.5%
Cc1[nH]n2c(=O)cc(C(C)C)nc2c1-c1ccccc1	2.4	u	1.9%	11.2µM*	3.3%
CCOc1ccc(-n2c(-c3ccc(Br)cc3)cc3c2CC(C)(C)CC3=O)cc1	x	x	x	x	-8.8%
CC1(C)CC(=O)C(C=Nc2cc(C(=O)c3ccccc3)ccc2N)=C(O)C1	-14.7	u	-4.3%	7.94µM*	16.4%
CCOC(=O)c1c(C)oc2c1c(C=NCCO)c(O)c1ccccc12	21.4	u	-21.6%	11.2µM*	11.4%
CSC(N)=NCCCC(N)C(=O)O (stereo not drawn)	x	4.9%	x	-0.4%	x
CC(=O)c1ccc(NC(=S)NC(=O)c2c(Cl)c(C)nn2C)cc1	-1.1	-14.5%	u	u	-1.1%
COc1cccc(-c2csc(N3CCN(C(=S)Nc4ccccc4)CC3)n2)c1	-2.7	u	-24.4%	6.31µM*	x
CCC/C=C(\CCC)C(NS(=O)(=O)c1ccc(Cl)cc1)c1ccccc1 (stereo not drawn)	x	1.8%	x	u	x
COc1ccc(N2CCN(C(=O)c3ccc4nc(N5CCC(C)CC5)sc4c3)CC2)cc1	x	x	x	x	1.7%
SMILES	Giardia kill	Gal4-VP16 FLuc	Integrin act MD	RORg inh	ERG-DNA inh
CCC(NC(=S)NC1CCCCC1)c1ccc(C(C)C)cc1 (stereo not drawn)	x	2.51µM*	x	1.78µM*	x
Clc1c(CSc2nc3ccccc3o2)nc2sccn12	-6.7	-9.5%	0.8%	u	8.3%
CSc1ncc2c(n1)-c1ccccc1N(Cc1ccc(F)cc1)S2(=O)=O	x	x	x	x	-2.2%
COCCn1c(SCC(=O)N2CCC(C)CC2)nc2ccccc2c1=O	-6.2	1.3%	-11.9%[7.66 µM]	-4.2%	2.3%
c1ccc(-c2cc(-c3nc(-c4ccccn4)no3)c3ccccc3n2)cc1	-7.6	x	13.3%	x	-7.9%
CCC(=O)Nc1cc(C)c(O)c(-c2nc3ncccc3o2)c1	x	x	x	x	-9.4%
CC(=O)N/C(=N/c1nc(C)cc(C)n1)Nc1cccc(C)c1C	-1.1	16.9%	u	-3.3%	-9.3%
Cc1ccc(C(=O)NNc2cc(N3CCCC3)nc(N3CCCC3)n2)cc1	23.6	u	2.7%	5.01µM*	5.8%
COc1ccc(CCNC(=O)CCc2c(C)nc3c4cccnc4nn3c2C)cc1OC	x	x	x	x	-2.6%
COc1ccccc1N1CCN(C(=O)C2CCC(Cn3c(=S)[nH]c4ccccc4c3=O)CC2)CC1 (stereo not drawn)	-3.2	5.01µM*	-50.3%	2.51µM*	9.9%
CCCCCCn1c(=O)c(-c2ccccc2)c(O)c2ccccc21	4.5	-11.4%	8.5%	1.1%	-1.1%
O=C(Nc1nnc(-c2ccco2)o1)c1ccc(Br)s1	x	x	-24.1%	x	x
Cc1cccc(NC(=S)NNc2cccc(Cl)c2)c1	-2.6	u	-54.8%	2µM*	-1.9%
CCn1ccnc1CN1CCCC(C(=O)c2ccc3cc(OC)ccc3c2)C1 (stereo not drawn)	17.5	1.58µM*	-43.7%	0.0224µM*	3.9%
C/C(=N\NC(=O)c1ccc(-c2ccccc2)cc1)c1cccc(N)c1	2.7	-16.2%	-14.7%	12.6µM*	3.4%
C/C(=N\NC(=O)c1ccccc1)c1cccc(Br)c1	-23.4	u	9.8%	-120.9%	-0.8%
N/C(=N\OC(=O)c1ccc(Cl)cc1[N+](=O)[O-])c1ccccn1	u	-26.4%	-38.5%	-20.9%	5.3%
CCOC(=O)/C=C/CCC/C=C/C(=O)c1ccccc1	x	0.2%	x	-20.8%	x
Cc1ccc(NC(=O)c2nc[nH]c2C(=O)N[C@H](C)c2ccccc2)cc1	-8.7	x	-17.9%	x	2.9%
Cc1nc2scc(C)n2c(=O)c1S(=O)(=O)Nc1ccc(N2CCOCC2)c(Cl)c1	23.9	11.2µM*	38.9%	-23.4%	11.9%
COc1cccc(OCCCn2cc(/C=C3/C(=N)N4C=C(C)SC4=NC3=O)c3ccccc32)c1	1.2	1.41µM*	0.7%	2.24µM*	-0.7%
O=C(NCCC1=CCCCC1)C1CCCN(S(=O)(=O)c2cccnc2)C1 (stereo not drawn)	9.5	5.1%	2.7%	27.8%	-1.5%
Cc1ccc(NC(=S)Nc2cccc3ccccc23)cc1F	-16.1	7.94µM*	-27.5%	11.2µM*	-4.6%

Compound activity from PubChem.
